Laboratory results taken from PubChem BioAssay (NCATS).
Several values for one entry are separate records, joined by “and”; a condition that tells them apart may be missing. Equal entries are not always repeated. Results filed as inconclusive are left out. Activity calls are given as the source filed them. The call rests on the fitted dose curve; in most records, active means well fitted curve in the direction sought with a large enough effect; inconclusive means small, poorly fitted or top-dose-only effect, or another doubt; inactive means no such curve, though single readings can be large or run the other way.

Assay: qHTS Assay for Identifying Gametocytocidal Compounds (AID 743244);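 on max response: actives lower the fluorescent signal which means gametocytes are killed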
Settings: P. falciparum 3D7 stage III-V gametocytes, alamarBlue, 72 h; max response: active compounds read low
Procedure, shortened: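 Stage III-V P. falciparum 3D7 gametocytes, 20,000 per well, were exposed to compounds for 72 h at 37C, 5% CO2. AlamarBlue was then added for 24 h and viability was read as fluorescence at Ex 525/Em 598 nm.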
On the % scale 0 is the no-effect control and ±100 the full control effect; potency means the concentration at half of the fitted maximal effect.

Question: Which max response does the source give for `C[C@H](N)[C@H](O)c1ccc(O)c(O)c1` here?
Answer: -0.0676% (inactive)

Question: For `COc1cccc2c1C(=O)c1c(O)c3c(c(O)c1C2=O)C[C@@](O)(C(=O)CO)C[C@@H]3O[C@H]1C[C@H](N)[C@H](O[C@@H]2CCCCO2)[C@H](C)O1`, which Potency is on record?
Answer: 22.4 µM (active)

Question: For `C[C@]12CC[C@H](O)CC1=CC[C@@H]1[C@@H]2CC[C@]2(C)C(=O)CC[C@@H]12`, which max response is on record?
Answer: -7.96% (inactive)

Question: For `C[C@@H]1O[C@@H](O[C@@H]2C=C3CC[C@@H]4[C@H](CC[C@]5(C)[C@@H](c6ccc(=O)oc6)CC[C@]45O)[C@@]3(C)CC2)[C@H](O)[C@H](O)[C@H]1O`, which max response is on record?
Answer: 11.2% (inactive)

Question: With `CN1C(=O)CN=C(c2ccccc2)c2cc([N+](=O)[O-])ccc21` as the compound, how does the max response read?
Answer: 4.86% (inactive)

Question: Which max response does the source give for `CN1C(=O)[C@@H](NC(=O)c2cc3ccccc3[nH]2)N=C(c2ccccc2)c2ccccc21` here?
Answer: -6.73% (inactive)

Question: With `C[C@]12CC[C@H]3[C@@H](CC=C4C[C@@H](O)CC[C@@]43C)[C@@H]1CC[C@@H]2O` as the compound, how does the max response read?
Answer: -0.897% (inactive)

Question: Which Potency does the source give for `CNC(=O)Oc1ccc2c(c1)[C@]1(C)CCN(C)[C@@H]1N2C` here?
Answer: 11.2 µM (active) and 3.55 µM (active)

Question: With `c1ccc2nc(N3CCNCC3)ccc2c1` as the compound, how does the max response read?
Answer: -4.39% (inactive)

Question: For `CNC(C)Cc1ccccc1OC` (stereo not given), which max response is on record?
Answer: 0.178% (inactive)

Question: With `NC(N)=N/N=C/c1c(Cl)cccc1Cl` as the compound, how does the Potency read?
Answer: 3.55 µM (active)

Question: With `Cc1nnc2n1-c1sc(CCc3ccc(CC(C)C)cc3)cc1C(c1ccccc1Cl)=NC2C` (stereo not given) as the compound, how does the max response read?
Answer: -7.02% (inactive)

Question: With `O=C(N[C@@H]1N=C(c2ccccc2F)c2cccc3c2N(CC3)C1=O)c1cc2ccccc2[nH]1` as the compound, how does the max response read?
Answer: -8.36% (inactive)

Question: With `C[C@]12CC[C@H]3[C@@H](CCC4=CC(=O)CC[C@@H]43)[C@@H]1CC[C@@H]2O` as the compound, how does the max response read?
Answer: -13.9% (inactive) and -1.26% (inactive)

Question: With `O=C1NC2CCCCN2C12CCN(CCCN1c3ccccc3CCc3ccc(Cl)cc31)CC2` (stereo not given) as the compound, how does the Potency read?
Answer: 22.4 µM (active)

Question: Which max response does the source give for `CCOC(=O)NC(O)C(Cl)(Cl)Cl` (stereo not given) here?
Answer: 9.34% (inactive)

Question: For `Cc1nc2ccccc2c(=O)n1-c1ccccc1Cl`, which max response is on record?
Answer: 1.05% (inactive)

Question: Which max response does the source give for `COc1cc(C[C@@H](C)N)c(OC)cc1Br` here?
Answer: 0.803% (inactive)

Question: With `C#C[C@]1(O)C=C[C@H]2[C@@H]3CCC4=CC(=O)CC[C@@H]4[C@H]3CC[C@@]21CC` as the compound, how does the max response read?
Answer: 2.38% (inactive)

Question: Which Potency does the source give for `CN(C)C(=S)SC(=S)N(C)C` here?
Answer: 0.794 µM (active)

Question: With `C=CC[C@]1(O)CC[C@H]2[C@@H]3CCC4=CC(=O)CCC4=C3C=C[C@@]21C` as the compound, how does the max response read?
Answer: 1.81% (inactive)

Question: For `COc1cc(C[C@@H](C)N)c(OC)cc1C`, which max response is on record?
Answer: -6.71% (inactive)

Question: With `COc1ccc2c3c1O[C@H]1[C@@H](O)C=C[C@H]4[C@@H](C2)N(C)CC[C@@]341` as the compound, how does the max response read?
Answer: 7.49% (inactive)

Question: With `Cc1c(Cl)c(=O)oc2cc(OP(=O)(OCCCl)OCCCl)ccc12` as the compound, how does the max response read?
Answer: 22.1% (inactive)

Question: Which max response does the source give for `CC(C)(C)OC(=O)c1ncn2c1[C@@H]1CCCN1C(=O)c1c(Br)cccc1-2` here?
Answer: 3.06% (inactive)

Question: With `COc1cc(N)c(Cl)cc1C(=O)NC1CN2CCC1CC2` (stereo not given) as the compound, how does the max response read?
Answer: -2.64% (inactive)

Question: For `CCS(=O)(=O)C(C)(C)S(=O)(=O)CC`, which max response is on record?
Answer: 4.59% (inactive)

Question: With `C[N+](C)(C)CCOC(=O)C(O)(c1ccccc1)c1ccccc1` as the compound, how does the max response read?
Answer: -1.74% (inactive)

Question: With `COc1cc(CC(C)N)c(OC)cc1Br` (stereo not given) as the compound, how does the max response read?
Answer: -17.7% (inactive) and 14.6% (inactive)

Question: With `O=C1NCN(c2ccccc2)C12CCN(CCCOc1ccc(F)cc1)CC2` as the compound, how does the max response read?
Answer: 0.637% (inactive)

Question: With `CC(Cc1ccc2c(c1)OCO2)NO` (stereo not given) as the compound, how does the max response read?
Answer: -6.74% (inactive)

Question: For `O=C(O)CCCCCCNC1c2ccccc2CCc2ccccc21`, which max response is on record?
Answer: -6.01% (inactive)

Question: Which max response does the source give for `CCOC(=O)c1cncn1C(C)c1ccccc1` (stereo not given) here?
Answer: -8.82% (inactive)

Question: For `O=C1CC2(CCCC2)CC(=O)N1CCCCN1CCN(c2ncccn2)CC1`, which max response is on record?
Answer: 13.6% (inactive)

Question: Which max response does the source give for `CCC1(c2cccc(O)c2)CCCCN(C)C1` (stereo not given) here?
Answer: 11.4% (inactive)
